Wnt bcat act = Wnt/beta-catenin pathway activation | activation, % at 9.35 µM | Wnt/beta-catenin reporter cell assay, activator, plate reader | 300,000 compounds, 1.2% hits | AID 743398; in the data active means activation above about 30%, passing the limit was not always enough; inconclusive means no clear call, values can overlap the other calls;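 further: 0% = neutral control wells and 100% = positive control wells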
FXN GAA850 act = activators of GAA850 frataxin (FXN) promoter; HEK293 lucGAA850 FXN promoter luciferase reporter, 24 h; percent of 10 µM SAHA response; 360,000 compounds, 0.56% hits; activation, % at 6 µM;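 active means activation above the average of all compounds screened plus 3 SD, cutoff fixed separately per campaign, cut at about 7.5% in these data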;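 further: 0% = DMSO wells and 100% = 10 µM SAHA wells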
MITF act = MITF TRPM1 promoter activation in melanoma cells; activation, % at 12.5 µM; AID 588334; SK-MEL-5 TRPM1-promoter luciferase, 24 h; % of positive control, neutral wells = 0; 300,000 compounds, 0.75% hits;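 active means mean activation of at least 80% with every replicate also reaching 80%; inconclusive means mean reaches 80% but some replicate falls short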;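 further: 0% = neutral control wells and 100% = parthenolide positive control wells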
esBAF inh = inhibitors of esBAF chromatin remodeling in mouse ES cells. AID 602393. Bmi1-luciferase knock-in reporter, 24 h; 100% = twice the neutral-well signal. 350,000 compounds, 2% hits. reporter increase, % at 12.5 µM; in the data active means activation above about 40%; inconclusive means no clear call, values can overlap the other calls;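 further: 0% = median of the plate's neutral control wells and 100% = double that signal; a rise in the Bmi1 reporter signal indicates esBAF inhibition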
AHR act = human AHR activation. P35869. AHR-responsive luciferase reporter cells, luminescence. activation, % at 5 µM. 320,000 compounds, 2.5% hits. AID 2796; in the data active means activation above about 47%;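 further: 0% = vehicle wells and 100% = reference agonist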
Target sequence (P35869 whole entry, looked up): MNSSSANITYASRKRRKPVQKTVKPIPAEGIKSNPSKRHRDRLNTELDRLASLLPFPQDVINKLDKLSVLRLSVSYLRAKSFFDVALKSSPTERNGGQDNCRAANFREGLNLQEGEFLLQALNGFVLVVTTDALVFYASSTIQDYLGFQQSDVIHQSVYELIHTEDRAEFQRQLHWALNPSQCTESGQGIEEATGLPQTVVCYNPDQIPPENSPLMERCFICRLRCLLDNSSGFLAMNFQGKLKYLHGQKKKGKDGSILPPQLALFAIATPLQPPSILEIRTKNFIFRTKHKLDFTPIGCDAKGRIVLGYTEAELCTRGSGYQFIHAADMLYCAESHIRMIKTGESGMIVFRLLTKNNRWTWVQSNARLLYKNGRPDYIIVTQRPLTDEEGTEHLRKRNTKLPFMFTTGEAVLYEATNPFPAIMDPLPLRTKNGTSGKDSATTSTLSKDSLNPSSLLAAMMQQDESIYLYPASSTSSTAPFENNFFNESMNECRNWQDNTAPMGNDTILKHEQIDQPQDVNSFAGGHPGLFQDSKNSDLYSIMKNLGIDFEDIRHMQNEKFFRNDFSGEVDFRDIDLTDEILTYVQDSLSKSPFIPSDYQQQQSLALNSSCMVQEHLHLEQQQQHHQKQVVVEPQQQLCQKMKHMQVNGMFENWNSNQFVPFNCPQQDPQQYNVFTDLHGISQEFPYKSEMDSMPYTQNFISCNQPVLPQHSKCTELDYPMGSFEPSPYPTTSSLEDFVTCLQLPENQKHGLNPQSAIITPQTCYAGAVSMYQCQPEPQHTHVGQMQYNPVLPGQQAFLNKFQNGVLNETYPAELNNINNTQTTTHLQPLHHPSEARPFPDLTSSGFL
* = called active by the depositor; u = inconclusive; x = no result shown. Rows were chosen to be rich in hits. Some 4.2% of all compounds tested hit in one or more screens of this group.

SMILES	Wnt bcat act	FXN GAA850 act	MITF act	esBAF inh	AHR act
CCOc1ccccc1NC(=O)c1cc(SC)ccc1Cl	-1	-2	13	-7	72*
C[C@@H]1CCCCO[C@@H](CN(C)C(=O)Nc2ccc(C(F)(F)F)cc2)[C@H](C)CN([C@@H](C)CO)C(=O)c2cc(NS(=O)(=O)c3cccs3)ccc2O1	x	x	x	-2	x
CNC[C@H]1Oc2ccc(NC(=O)Nc3ccc(OC)cc3)cc2CC(=O)N([C@@H](C)CO)C[C@@H]1C	x	x	x	4	x
COc1ccccc1-n1c(SC(C)C(=O)NCC2CCCO2)nc2cc(Cl)ccc2c1=O (stereo not drawn)	2	-5	-19	x	59*
COc1ccc(NC(=O)c2cnn(-c3ccccc3)c2C)c(OC)c1	1	0	-3	8	-7
C[C@@H]1CN([C@H](C)CO)C(=O)Cc2cc(NC(=O)Cc3ccccc3)ccc2O[C@@H]1CN(C)Cc1ccc(C(=O)O)cc1	x	x	x	1	x
COc1ccc(C(=O)c2c[nH]c3ccccc23)cc1	-2	3	86*	61*	15
C[C@H]1CN([C@@H](C)CO)C(=O)c2cc(NC(=O)Nc3ccc(F)cc3)ccc2O[C@H]1CN(C)Cc1ccc(Cl)c(Cl)c1	x	x	x	-3	x
COc1ccc(-c2nnc(-c3cccnc3)o2)cc1	36*	2	x	31	1
C#CCN(C(=O)C1CCC(=O)N(CCc2cccc(F)c2)C1)C1CCCCC1 (stereo not drawn)	33*	1	x	x	x
COc1ccc(NC(=O)C2C(c3ccc4c(c3)OCO4)=Nc3ccccc3N2C(C)=O)cc1 (stereo not drawn)	35*	x	x	x	x
NC(=O)C1=C[C@H](C2CCCCC2)C[C@H](OCc2ccc(CO)cc2)O1	u	6	107*	73*	2
CCOC(=O)C(C)N1C(=O)S/C(=C/c2cc(C)n(-c3ccccn3)c2C)C1=O (stereo not drawn)	47*	3	34	21	9
Cc1c(Cl)cccc1NC(=S)N=Nc1c(O)n(CN2CCOCC2)c2ccccc12	x	x	-15	x	53*
O=C(C[C@@H]1CC[C@@H]2[C@H](COC[C@H](O)CN2C(=O)Nc2ccc(Cl)c(Cl)c2)O1)NC1CCC1	x	x	x	-3	x
C[C@@H]1CN([C@@H](C)CO)C(=O)c2cc(NC(=O)C3CCCCC3)ccc2O[C@H]1CN(C)Cc1ccncc1	x	x	x	3	x
C[C@H](O)C#Cc1cnc2c(c1)C(=O)N([C@@H](C)CO)C[C@@H](C)[C@H](CN(C)C(=O)CC1CC1)O2	x	x	x	5	x
Cc1noc(C)c1NC(=O)N[C@@H]1CC[C@@H](CC(=O)NCc2ccc(Cl)c(Cl)c2)O[C@@H]1CO	x	x	x	4	x
O=c1oc2ccccc2c(Nc2cc3ccccc3cc2O)c1[N+](=O)[O-]	24	1	-8	6	63*
COc1ccccc1Nc1nc(NCC(C)C)nc(N)c1[N+](=O)[O-]	-1	3	x	8	79*
O=C(C[C@@H]1C=C[C@H](NC(=O)Nc2cc(F)ccc2F)[C@@H](CO)O1)Nc1ccc(-c2ccccc2)cc1	x	x	x	-2	x
c1ccc2sc(-c3ccc4c(c3)OCO4)nc2c1	x	-1	-8	-73	65*
O=C(Cc1ccccc1)N/N=C/C=C/c1ccccc1[N+](=O)[O-]	35*	0	x	x	-5
O=C(NCCCN1CCOCC1)c1cc(-c2ccc(O)cc2)on1	8	2	x	5	0
O=C(COc1ccccc1)Nc1nc2ccccc2[nH]1	u	3	51	49*	4
SMILES	Wnt bcat act	FXN GAA850 act	MITF act	esBAF inh	AHR act
COc1ccc(Nc2oc(COc3cccc(C)c3)nc2C#N)cc1	43*	6	21	-11	35
Cc1cc(-c2nc3ccccc3c(=O)o2)ccc1[N+](=O)[O-]	39*	1	11	33	-1
C[C@H](CO)N1C[C@H](C)[C@H](CN(C)C(=O)c2ccccc2)Oc2ncc(-c3ccc(C#N)cc3)cc2C1=O	x	x	x	3	x
Cn1c(SCc2ccccc2)nnc1-c1c[nH]c2ccccc12	23	1	x	81*	-1
CN(C)CCOC(=O)NC12CC3CC(CC(C3)C1)C2	-2	2	4	x	2
C[C@H](CO)N1C[C@H](C)[C@@H](CN(C)C(=O)Nc2ccc3c(c2)OCO3)OCCCC[C@H](C)Oc2ccc(N(C)C)cc2C1=O	x	x	x	3	x
Cc1csc(NC(=O)c2ccc(COc3ccccc3)o2)n1	27	3	48	63*	2
S=c1[nH]ncn1/N=C/c1ccccc1	-3	2	x	5	0
CN(C)c1ccccc1-c1csc(N2CCC(C(N)=O)CC2)n1	17	3	97*	70*	12
O=C(N/N=C/c1ccccn1)c1cc(C2CC2)nc2ccccc12	x	1	-17	1	8
C[C@@H]1CN([C@@H](C)CO)C(=O)Cc2cc(NC(=O)Nc3ccc(F)cc3)ccc2O[C@@H]1CN(C)S(=O)(=O)c1ccc(Cl)cc1	x	x	x	-3	x
CC1CCN(C(=O)c2cc(-c3ccccc3O)on2)CC1	63*	4	104*	35	0
CC(O)(c1cccc(F)c1)c1nc(-c2ccc(Cl)cc2)cs1 (stereo not drawn)	-2	1	x	-2	x
Cc1ccc(CSCC(=O)Nc2ccc(F)cc2)cc1	0	2	2	x	68*
CC(C)(C)C1CCC(=NNc2nc3ccccc3[nH]2)CC1 (stereo not drawn)	0	-1	-5	x	20
CCC(=O)N[C@@H]1CC[C@H](CC(=O)NCc2ccccc2F)O[C@H]1CO	x	x	x	0	x
O=C(Nc1ccccc1)N1CCn2c1nc1ccccc12	1	3	-25	15	51*
Cc1noc(C)c1NC(=O)Nc1ccc2c(c1)C(=O)N([C@@H](C)CO)C[C@@H](C)[C@@H](CN(C)S(=O)(=O)c1cn(C)cn1)O2	x	x	x	6	x
Cc1ccc(C(=O)Nc2cccc(C(=O)N3CCOCC3)c2)cc1	41*	3	9	21	11
COc1ccc(-c2nnc(-c3ccc(N)cc3)o2)cc1	53*	1	x	24	-2
C[C@@H]1CN([C@@H](C)CO)C(=O)CCCn2cc(nn2)CO[C@@H]1CN(C)C(=O)c1ccc2ccn(C)c2c1	x	x	x	2	x
O=C(N/N=C\c1ccc([N+](=O)[O-])o1)c1cncc(Br)c1	0	2	x	x	34
CC(C)Oc1ccc(C(=O)NC2CCCCC2)cc1	x	3	69	50*	14
O=c1cc(-c2ccc(O)cc2)oc2ccccc12	3	3	x	58*	2
Nc1ccc(-c2nc3ncccc3o2)c(O)c1	18	6	95*	57*	0
SMILES	Wnt bcat act	FXN GAA850 act	MITF act	esBAF inh	AHR act
N#CCC(=O)Nc1nc(-c2ccc3c(c2)OCCO3)cs1	9	1	55	x	14
CCC(c1ccccc1)c1nc(-c2cccnc2)no1 (stereo not drawn)	3	-1	-5	7	15
CC(/C=C/C(=O)c1ccc(C)cc1)=C\c1ccccc1	x	3	-2	x	64*
O=C(N/N=C\c1ccc(Sc2ccccn2)o1)c1cccc(Br)c1	-6	-3	9	-2	61*
Oc1ccc(C=Nc2ccccc2-c2nc3ccccc3[nH]2)c(O)c1	26	2	55	x	95*
C[C@H](CO)N1C[C@H](C)[C@H](CN(C)Cc2ccc(C(=O)Nc3ccccc3N)cc2)Oc2ccc(NC(=O)Cc3cn(C)c4ccccc34)cc2C1=O	x	x	x	-15	x
CO[C@@H]1CN(C)C(=O)c2ccc(NC(=O)c3cnccn3)cc2OC[C@@H](C)N(CCc2ccccc2)C[C@H]1C	x	x	x	4	x
C=CCSc1ncc(-c2ccccc2)cn1	u	3	73	50*	-4
C[C@@H]1CN([C@H](C)CO)C(=O)c2cccc(NS(C)(=O)=O)c2O[C@H]1CN(C)C(=O)NC1CCCCC1	x	x	x	2	x
O=C(O)c1cccc([N+](=O)[O-])c1C(=O)Nc1nc2ccccc2s1	1	0	-13	x	5
